# TrxR1 substrate: substrates of rat thioredoxin reductase 1 | AID 588456 | purified TrxR1 substrate turnover, NADPH consumption readout | Potency, µM (doses to about 114 µM), without a hit: at the top dose activity change, negative = substrate turnover | 0.01% of 390,000 active; further: nearly all actives have a fitted effect of over 50% in size
#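 Rat TrxR1, dispensed at 90 nM, was prereduced with 400 uM NADPH (final) for 5 min at ~22 deg C, then incubated with compound 15 min before 400 uM selenite. A first-read NADPH fluorescence drop versus no-compound background flagged substrates.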
# Eya2 inh: Eya2 (human) phosphatase inhibition; O00167; recombinant Eya2, OMFP fluorescence dephosphorylation (OMFP is methylfluorescein phosphate); Potency, µM (series often up to 76.9 µM), without a hit: top-dose activity, negative = inhibition, hits mostly inhibitors; 0.006% of 330,000 active; AID 488837
#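 Eya2 (0.2 uM) preincubated 10 min at ambient with compound, then OMFP substrate added at 50 uM; 10 min reaction in 50 mM HEPES pH 7.5, 50 mM NaCl, 5 uM MgCl2, 0.05% BSA, 1 mM DTT. Fluorescence read at Ex 485/Em 525 nm.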
# RGS4 inhibitor: human RGS4 inhibition. P49798. Transcreener GDP fluorescence polarization, RGS4-accelerated GTP hydrolysis. Potency, µM (highest dose often 114 µM), for inactives: at the top dose activity change, negative = inhibition, hits mostly inhibitors. 0.039% of 390,000 active; further: nearly all actives have a fitted effect of over 75% in size
#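 MLSMR compounds (23 nl, pin-transferred) preincubated 10 min at room temperature with a 500nM (2x) first reagent, then RGS4 at 900nM (2x) plus Transcreener GDP mix added; fluorescence polarization (620/688 nm) read before and after 90 min at 30 °C.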
# mIDH1 inhibitor: human IDH1 R132H inhibition | O75874 | IDH1-R132H enzyme, NADPH consumption, diaphorase/resazurin fluorescence | Potency, µM (doses to about 76.6 µM), for inactives: at the top dose activity change, negative = inhibition, hits mostly inhibitors | 0.093% of 390,000 active | AID 602179; further: nearly all actives have a fitted effect of over 65% in size
# Target sequence (O75874 whole entry R132H, stated change not applied): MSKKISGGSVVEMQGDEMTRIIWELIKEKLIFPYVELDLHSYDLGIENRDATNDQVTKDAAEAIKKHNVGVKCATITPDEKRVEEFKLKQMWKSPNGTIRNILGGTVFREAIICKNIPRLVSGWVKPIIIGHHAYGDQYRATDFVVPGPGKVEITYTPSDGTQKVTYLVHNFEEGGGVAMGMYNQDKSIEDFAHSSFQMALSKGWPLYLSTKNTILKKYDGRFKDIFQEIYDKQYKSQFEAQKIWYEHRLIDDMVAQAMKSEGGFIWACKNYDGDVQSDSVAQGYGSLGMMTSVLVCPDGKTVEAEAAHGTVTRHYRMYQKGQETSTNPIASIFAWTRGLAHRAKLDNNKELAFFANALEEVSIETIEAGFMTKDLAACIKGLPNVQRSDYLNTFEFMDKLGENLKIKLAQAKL
#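 IDH1-R132H (0.5 ug/mL dispensed) in pH 7.5 Tris buffer was preincubated 30 min with compound, then given a substrate mix of 0.016 mM NADPH and 2 mM alpha-KG for 80 min at room temperature; remaining NADPH was read by diaphorase/resazurin fluorescence.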
# rTrxR1 inhibitor: rat TrxR1 inhibition; O89049; recombinant rTrxR1, NADPH fluorescence consumption, selenite substrate; Potency, µM (series often up to 114 µM), without a hit: at the top dose activity change, negative = inhibition, most hits filed as inhibitors; 1% of 390,000 active; AID 588453; further: nearly all actives have a fitted effect of over 65% in size
#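 Rat TrxR1 (90 nM in the dispensed reagent) was pre-reduced with 400 uM NADPH for 5 min at room temperature, then incubated with compound for 15 min. After 400 uM selenite was added, NADPH fluorescence (Ex 340/Em 450 nm) was followed for 8 min.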
# * marks the source's active call; other numbers are inactive results; ? = inconclusive; . = not tested or not shown; [ ] = remark or other dose. Shown are actives, neighbours in structure and some others; about 1.1% of the full set was active somewhere. The call rests on the fitted dose curve; in most records, active means well fitted curve in the direction sought with a large enough effect; inconclusive means small, poorly fitted or top-dose-only effect, or another doubt; inactive means no such curve, though single readings can be large; an effect the other way counts as inactive or inconclusive. On the % scale 0 is the no-effect control and ±100 the full control effect; potency means the concentration at half of the fitted maximal effect.
SMILES,TrxR1 substrate,Eya2 inh,RGS4 inhibitor,mIDH1 inhibitor,rTrxR1 inhibitor
CSC1=C(C#N)C(c2ccccc2Cl)C2=C(N1)c1ccccc1C2=O (stereo unspecified),-5.5%,11.7%,-44.9%,-21.0%,50.1µM*
CCc1nnc(NC(=O)c2nc(S(=O)(=O)Cc3ccc(C)cc3)ncc2Cl)s1,0.6%,8.6%,?,-0.6%,44.7µM*
COC(=O)CCC/C=C1/SCC(NC(=O)c2ccccc2)C1O (stereo unspecified),-19.1%,.,-6.1%,-1.6%,50.1µM*
Cc1ccc(CNC(=O)CCS(=O)(=O)c2ccc(Br)s2)o1,7.3%,7.2%,-48.8%,-0.3%,8.91µM*
CC1(C)N=C(SCc2ccc(F)cc2)c2ccccc2N1,3.8%,.,-9.3%,7.0%,8.9%
O=C(CSc1nc2c(cnn2-c2ccccc2)c(=O)[nH]1)N1N=C(c2cccs2)CC1c1ccc(F)cc1 (stereo unspecified),22.9%[57.1 µM],5.6%,8.6%,-9.6%,8.2%[57.1 µM]
COc1ccc(C(C)=O)cc1COC(=O)CCNS(=O)(=O)c1ccc(C(C)=O)cc1,-9.0%,-0.9%,-19.8%,-3.3%,39.8µM*
CCCCCCn1c(=O)[nH]c2nc3cc(N)ccc3nc2c1=O,-2.1%,?,-40.5%,2.9%,7.7%
Cc1ccc2[nH]c(=O)c(CN(Cc3ccco3)S(=O)(=O)c3c(C)ccc4nsnc34)cc2c1,12.6%,11.7%,-34.9%,2.3%,28.2µM*
O=C(CCN1CCCCCC1)c1ccccc1,10.4%[11.4 µM],-4.9%,1.9%[11.4 µM],3.2%,0.891µM*
COc1cc(C2c3c(-c4ccccc4)n[nH]c3C(=O)N2c2ccccc2)ccc1O (stereo unspecified),-3.1%,-3.2%,19.1%,-15.3%,?
CC(=O)NC(c1ccc(C)cc1)c1cc(Cl)c2cccnc2c1O (stereo unspecified),2.0%,-1.6%,11.9%,-9.5%,27.8%
CCOCCCNC(=O)C(c1ccc(OC)cc1)N(Cc1ccc2c(c1)OCO2)C(=O)c1cnccn1 (stereo unspecified),-2.4%[57.1 µM],?,?,4.7%,12.0%[57.1 µM]
Cc1cccc(CS(=O)(=O)c2ncc(Cl)c(C(=O)Nc3nnc(C(C)C)s3)n2)c1,-2.1%,8.5%,?,4.7%,25.1µM*
CCC(=O)NC(c1ccccc1OC)c1ccc2cccnc2c1O (stereo unspecified),9.5%,6.5%,7.3%,5.7%,25.8%
CCc1nnc(NC(=O)c2nc(Cl)ccc2Cl)s1,9.7%,-9.7%,9.4%,3.2%,38.9%
Cc1ccc(-c2nnc(Cc3ccc(Cl)cc3)o2)cc1,-1.5%,2.8%,7.7%,9.4%,25.5%
COc1cccc(/C=N/N2C(=O)CSC2=S)c1O,-12.8%,0.6%,?,-5.0%,17.8µM*
COCc1cc(=O)[nH]c(SCCS(=O)(=O)c2ccc(Cl)cc2Cl)n1,5.9%,-4.8%,-21.4%,1.5%,1.26µM*
COc1ccc(C(C2C(=O)CC(C)(C)CC2=O)C2C(=O)CC(C)(C)CC2=O)cc1COCC(F)(F)F,4.1%,-1.6%,?,8.0%,7.94µM*
COc1ccc(NC(=O)Nc2ccccc2C)c(OC)c1,3.4%,0.1%,-2.9%,7.9%,5.6%
COc1ccc(C(=O)CCN(C)C)c2ccccc12,1.2%,.,.,.,0.398µM*
CC/C=C\C/C=C\C/C=C\C/C=C\C/C=C\CCCCCC(=O)O,.,.,21.2µM*,.,.
O=C(CCN1CCC2CCC(C2)C1)c1ccc(F)cc1 (stereo unspecified),6.7%[11.4 µM],.,-49.2%,-7.2%,1.58µM*
Cc1csc(NC(=O)CCc2c(C)nc3cc(-c4cccc(F)c4)nn3c2C)n1,9.2%,-2.4%,6.3%,-3.7%,22.8%
COc1ccc(NC(=O)CN(C)C(=O)C(NC(=O)c2ccco2)C(C)C)cc1 (stereo unspecified),0.1%,18.6%,-29.5%,-4.0%,2.1%
Cc1ccc(-c2cc(C(=O)Nc3ccccn3)c3ccccc3n2)o1,14.7%[57.1 µM],2.0%,?,4.3%,-69.5%
CCOc1cc(/C=C2\CCCc3c2nc2ccccc2c3C(=O)O)ccc1OC,-12.3%,?,-43.3%,1.4%,79.4µM*
O=C(CCl)N(CCc1ccccc1)CCc1ccccc1,0.5%,-11.7%,-14.9%,-7.6%,11.2µM*
COC(=O)c1nn(-c2ccc(OC)cc2)c(=O)cc1O,1.0%[57.1 µM],-20.8%,1.3%,-8.0%,0.5%[57.1 µM]

# Screens (PubChem BioAssay)
